# Data as given in PubChem BioAssay (EPA / NIEHS).
# Records with an inconclusive call do not appear. Activity calls are given as the source filed them. How the source made its calls: active means hit-call score of the fitted dose curve at least 0.9, where 1 is the maximum; inconclusive means response in the unintended direction; inactive means score below 0.9.
# Experiments:
# [1] = target: human Phosphatase and Tensin Homolog (PTEN), PTEN (gene 5728) (UniProt P60484); assay: NVS_ENZ_hPTEN: NovaScreen (NVS) Enzymatic Assay for human Phosphatase and Tensin Homolog (PTEN) (AID 2283203)
# Outline: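 Cell-free recombinant human PTEN with fluorescent substrate; product separated by electrophoretic mobility shift and read by fluorescence 1 h after dosing. Primary screen in duplicate at 25 uM, actives followed in concentration series versus DMSO.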
# [2] = target: Tyrosine-protein phosphatase non-receptor type 11 (Homo sapiens) (UniProt Q06124); assay: NVS_ENZ_hPTPN11: NovaScreen (NVS) Enzymatic Assay for human Protein Tyrosine Phosphatase Non-receptor Type 11 (PTPN11) (AID 2283202)
# Outline: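 Recombinant human PTPN11 activity on a fluorescent substrate, with substrate/product separated by electrophoretic mobility shift; read 0.5 h after dosing, loss of signal vs DMSO. Duplicate 25 uM screen, then concentration-response up to 50 uM.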
# [3] = target: Tyrosine-protein phosphatase non-receptor type 12 (Homo sapiens) (UniProt Q05209); assay: NVS_ENZ_hPTPN12: NovaScreen (NVS) Enzymatic Assay for human Protein Tyrosine Phosphatase Non-receptor Type 12 (PTPN12) (AID 2283204)
# Outline: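 Single-concentration duplicates (25 uM) preceded singleton concentration-response up to 50 uM for chemicals passing threshold. Cell-free recombinant PTPN12 activity was read 1.33 h after dosing via fluorescence after mobility-shift separation; loss of signal versus DMSO.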
# [4] = target: human Protein Tyrosine Phosphatase Non-receptor Type 2 (PTPN2), PTPN2 (gene 5771) (UniProt P17706); assay: NVS_ENZ_hPTPN2: NovaScreen (NVS) Enzymatic Assay for human Protein Tyrosine Phosphatase Non-receptor Type 2 (PTPN2) (AID 2283207)
# Outline: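 Cell-free recombinant enzyme with fluorescent substrate, product separated by electrophoretic mobility shift; read 1 h after dosing. Primary screen single concentration (25 uM) in duplicate; actives followed in concentration series; loss of signal versus DMSO.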
# [5] = target: human Protein Tyrosine Phosphatase Non-receptor Type 4 (PTPN4), PTPN4 (gene 5775) (UniProt P29074); assay: NVS_ENZ_hPTPN4: NovaScreen (NVS) Enzymatic Assay for human Protein Tyrosine Phosphatase Non-receptor Type 4 (PTPN4) (AID 2283208)
# Outline: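 Cell-free assay of PTPN4 expressed in Sf9 cells, using a fluorescent substrate with product separated by mobility shift; read 1.33 h after dosing. Single-point screen at 25 uM, then concentration-response up to 50 uM. Loss of signal relative to DMSO.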
# [6] = target: human Protein Tyrosine Phosphatase Non-receptor Type 9 (PTPN9), PTPN9 (gene 5780) (UniProt P43378); assay: NVS_ENZ_hPTPN9: NovaScreen (NVS) Enzymatic Assay for human Protein Tyrosine Phosphatase Non-receptor Type 9 (PTPN9) (AID 2283209)
# Outline: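 Sf9-expressed enzyme in a cell-free assay, fluorescence read 1.33 h after dosing with mobility-shift separation of substrate and product. Tested at 25 uM in duplicate, then up to 50 uM; signal loss versus DMSO.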
# [7] = target: human Protein Tyrosine Phosphatase Receptor Type B (PTPRB), PTPRB (gene 5787) (UniProt P23467); assay: NVS_ENZ_hPTPRB: NovaScreen (NVS) Enzymatic Assay for human Protein Tyrosine Phosphatase Receptor Type B (PTPRB) (AID 2283211)
# Outline: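 Recombinant human PTPRB with a fluorescent substrate, product separated by electrophoretic mobility shift; read 1 h after dosing. Primary screen in duplicate at 25 uM; actives then retested in concentration series; loss of signal versus DMSO.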
# [8] = target: human Rho Associated Coiled-coil Containing Protein Kinase 1 (ROCK1), ROCK1 (gene 6093) (UniProt Q13464); assay: NVS_ENZ_hROCK1: NovaScreen (NVS) Enzymatic Assay for human Rho Associated Coiled-coil Containing Protein Kinase 1 (ROCK1) (AID 2283214)
# Outline: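 Cell-free recombinant human ROCK1 activity assay; fluorescent substrate and product separated by electrophoretic mobility shift, read 1 h after dosing. Screened in duplicate at 25 uM; loss of signal versus DMSO baseline scored as inhibition.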
# [9] = target: human Sirtuin 2 (SIRT2), SIRT2 (gene 22933) (UniProt Q8IXJ6); assay: NVS_ENZ_hSIRT2: NovaScreen (NVS) Enzymatic Assay for human Sirtuin 2 (SIRT2) (AID 2283217)
# Outline: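 Cell-free recombinant human SIRT2, fluorescent substrate with product separated by electrophoretic mobility shift, 1 hr. Screened in duplicate at 25 uM; hits rerun singly in concentration-response up to 50 uM, relative to DMSO.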
# [10] = target: human SRC Proto-Oncogene, Non-receptor Tyrosine Kinase (SRC), SRC (gene 6714) (UniProt P12931); assay: NVS_ENZ_hSRC: NovaScreen (NVS) Enzymatic Assay for human SRC Proto-Oncogene, Non-receptor Tyrosine Kinase (SRC) (AID 2283223)
# Outline: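 Cell-free kinase activity assay with fluorescent substrate, product separated by electrophoretic mobility shift, read 1 h after dosing. Duplicate single point at 25 uM, then concentration-response up to 50 uM; loss of signal versus DMSO.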
# [11] = target: human Tyrosine Protein Kinase Receptor Tie-2 (Tie2), TEK (gene 7010) (UniProt Q02763); assay: NVS_ENZ_hTie2: NovaScreen (NVS) Enzymatic Assay for human Tyrosine Protein Kinase Receptor Tie-2 (Tie2) (AID 2283225)
# Outline: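 Recombinant human Tie2 kinase activity was read cell-free by fluorescence with electrophoretic mobility shift, 1 hour after dosing. The screen used 25 uM in duplicate, then concentration-response up to 50 uM. Signal loss was scored against DMSO.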
# [12] = target: human Raf-1 Proto-Oncogene, serine/threonine Kinase (RAF1), RAF1 (gene 5894) (UniProt P04049); assay: NVS_ENZ_hRAF1: NovaScreen (NVS) Enzymatic Assay for human Raf-1 Proto-Oncogene, serine/threonine Kinase (RAF1) (AID 2283216)
# Outline: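 Cell-free recombinant kinase with specific fluorescent substrate, product separated by electrophoretic mobility shift; read 1 h after dosing. Primary screen at 25 uM in duplicate; hits then run in concentration-response up to 50 uM, fitted as loss of signal versus DMSO.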
# [13] = target: human Protein Tyrosine Phosphatase Non-receptor Type 6 (PTPN6), PTPN6 (gene 5777) (UniProt P29350); assay: NVS_ENZ_hPTPN6: NovaScreen (NVS) Enzymatic Assay for human Protein Tyrosine Phosphatase Non-receptor Type 6 (PTPN6) (AID 2283210)
# Outline: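 Cell-free assay with recombinant PTPN6 expressed in SF9 cells, fluorescent substrate, product separated from substrate by electrophoretic mobility shift; read 1.33 hours after dosing. Primary screen in duplicate at 25 uM, actives retested in concentration series; DMSO baseline.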
# [14] = target: human Protein Tyrosine Phosphatase Receptor Type C (PTPRC), PTPRC (gene 5788) (UniProt P08575); assay: NVS_ENZ_hPTPRC: NovaScreen (NVS) Enzymatic Assay for human Protein Tyrosine Phosphatase Receptor Type C (PTPRC) (AID 2283212)
# Outline: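 Yeast-extracted human PTPRC used in a cell-free colorimetric enzyme activity read-out, 1 h after dosing. Primary screen in duplicate at 25 uM; actives rerun in concentration-response up to 50 uM, DMSO as baseline.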
# [15] = target: human Sirtuin 1 (SIRT1), SIRT1 (gene 23411) (UniProt Q96EB6); assay: NVS_ENZ_hSIRT1: NovaScreen (NVS) Enzymatic Assay for human Sirtuin 1 (SIRT1) (AID 2283219)
# Outline: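 Cell-free recombinant SIRT1 with a fluorescent substrate; substrate and product separated by electrophoretic mobility shift and read by fluorescence intensity, 1 h after dosing. Primary screen at 25 uM in duplicate; hits re-run in concentration-response up to 50 uM, relative to DMSO.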
# [16] = target: Tyrosine-protein phosphatase non-receptor type 13 (Homo sapiens) (UniProt Q12923); assay: NVS_ENZ_hPTPN13: NovaScreen (NVS) Enzymatic Assay for human Protein Tyrosine Phosphatase Non-receptor Type 13 (PTPN13) (AID 2283205)
# Outline: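 Cell-free assay of recombinant human PTPN13 with a fluorescent substrate, product separated by electrophoretic mobility shift and read 0.5 h after dosing. Primary screen at 25 uM in duplicate, then concentration-response up to 50 uM. Loss of signal fitted against DMSO.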
# [17] = target: Tyrosine-protein phosphatase non-receptor type 14 (Homo sapiens) (UniProt Q15678); assay: NVS_ENZ_hPTPN14: NovaScreen (NVS) Enzymatic Assay for human Protein Tyrosine Phosphatase Non-receptor Type 14 (PTPN14) (AID 2283206)
# Outline: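 Cell-free recombinant human PTPN14 with fluorescent substrate, read 0.5 h after dosing by fluorescence and electrophoretic mobility shift separating substrate from product. Primary screen at 25 uM in duplicate; hits run to 50 uM maximum; loss of signal versus DMSO.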
# [18] = target: human Protein Tyrosine Phosphatase Receptor Type F (PTPRF), PTPRF (gene 5792) (UniProt P10586); assay: NVS_ENZ_hPTPRF: NovaScreen (NVS) Enzymatic Assay for human Protein Tyrosine Phosphatase Receptor Type F (PTPRF) (AID 2283213)
# Outline: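 Cell-free fluorescence enzyme assay with recombinant protein and substrate; product separated by electrophoretic mobility shift. Read 1 h after dosing, single 25 uM duplicate screen, then concentration-response up to 50 uM; loss of signal vs DMSO.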
# [19] = target: human Protein Tyrosine Phosphatase Receptor Type M (PTPRM), PTPRM (gene 5797) (UniProt P28827); assay: NVS_ENZ_hPTPRM: NovaScreen (NVS) Enzymatic Assay for human Protein Tyrosine Phosphatase Receptor Type M (PTPRM) (AID 2283215)
# Outline: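 Cell-free recombinant PTPRM with fluorogenic substrate; product separated from substrate by electrophoretic mobility shift and read by fluorescence, 1.33 h after dosing. Primary screen single concentration (25 uM) in duplicate; actives retested in concentration series; loss of signal versus DMSO.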
# [20] = target: human Tropomyosin Receptor Kinase A (TRKA), NTRK1 (gene 4914) (UniProt P04629); assay: NVS_ENZ_hTrkA: NovaScreen (NVS) Enzymatic Assay for human Tropomyosin Receptor Kinase A (TRKA) (AID 2283224)
# Outline: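 Recombinant human TrkA activity read after 1 h by fluorescence with electrophoretic mobility shift separating substrate and product. Primary screen in duplicate at 25 uM; actives were rerun in concentration-response up to 50 uM. Loss of signal versus DMSO.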
# Chain of human Sirtuin 1 (SIRT1), SIRT1 (gene 23411) (Q96EB6 whole entry, looked up): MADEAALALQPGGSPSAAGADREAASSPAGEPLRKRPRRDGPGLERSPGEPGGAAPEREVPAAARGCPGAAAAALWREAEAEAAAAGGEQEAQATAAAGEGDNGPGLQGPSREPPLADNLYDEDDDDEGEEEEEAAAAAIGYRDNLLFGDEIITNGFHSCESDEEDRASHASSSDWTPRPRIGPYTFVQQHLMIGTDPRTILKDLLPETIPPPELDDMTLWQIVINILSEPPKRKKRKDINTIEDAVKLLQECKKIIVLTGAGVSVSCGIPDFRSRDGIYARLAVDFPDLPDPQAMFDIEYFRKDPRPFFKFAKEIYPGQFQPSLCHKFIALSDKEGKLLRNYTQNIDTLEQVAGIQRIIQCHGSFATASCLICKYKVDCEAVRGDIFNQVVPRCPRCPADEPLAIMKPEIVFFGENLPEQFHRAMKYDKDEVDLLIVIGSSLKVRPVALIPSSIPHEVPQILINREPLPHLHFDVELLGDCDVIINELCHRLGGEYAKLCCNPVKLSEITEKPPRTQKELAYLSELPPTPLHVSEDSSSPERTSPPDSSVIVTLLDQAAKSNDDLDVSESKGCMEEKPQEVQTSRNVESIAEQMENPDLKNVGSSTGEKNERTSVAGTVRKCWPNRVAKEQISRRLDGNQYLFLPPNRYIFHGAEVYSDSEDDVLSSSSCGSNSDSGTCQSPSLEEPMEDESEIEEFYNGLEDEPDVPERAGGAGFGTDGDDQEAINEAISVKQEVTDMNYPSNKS
# Chain of human Phosphatase and Tensin Homolog (PTEN), PTEN (gene 5728) (P60484 whole entry, looked up): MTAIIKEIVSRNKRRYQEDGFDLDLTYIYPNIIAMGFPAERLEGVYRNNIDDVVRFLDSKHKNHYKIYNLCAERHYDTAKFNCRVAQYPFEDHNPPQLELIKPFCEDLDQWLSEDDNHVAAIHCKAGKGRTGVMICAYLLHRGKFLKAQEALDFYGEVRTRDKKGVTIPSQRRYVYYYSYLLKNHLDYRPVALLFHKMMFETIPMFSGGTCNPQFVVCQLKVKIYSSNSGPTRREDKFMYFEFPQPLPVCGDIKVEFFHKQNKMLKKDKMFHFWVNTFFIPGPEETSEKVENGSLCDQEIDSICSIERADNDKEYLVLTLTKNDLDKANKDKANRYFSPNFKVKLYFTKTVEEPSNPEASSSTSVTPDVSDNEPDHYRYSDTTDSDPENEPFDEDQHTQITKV
# Chain of human Protein Tyrosine Phosphatase Receptor Type B (PTPRB), PTPRB (gene 5787) (P23467 whole entry, looked up): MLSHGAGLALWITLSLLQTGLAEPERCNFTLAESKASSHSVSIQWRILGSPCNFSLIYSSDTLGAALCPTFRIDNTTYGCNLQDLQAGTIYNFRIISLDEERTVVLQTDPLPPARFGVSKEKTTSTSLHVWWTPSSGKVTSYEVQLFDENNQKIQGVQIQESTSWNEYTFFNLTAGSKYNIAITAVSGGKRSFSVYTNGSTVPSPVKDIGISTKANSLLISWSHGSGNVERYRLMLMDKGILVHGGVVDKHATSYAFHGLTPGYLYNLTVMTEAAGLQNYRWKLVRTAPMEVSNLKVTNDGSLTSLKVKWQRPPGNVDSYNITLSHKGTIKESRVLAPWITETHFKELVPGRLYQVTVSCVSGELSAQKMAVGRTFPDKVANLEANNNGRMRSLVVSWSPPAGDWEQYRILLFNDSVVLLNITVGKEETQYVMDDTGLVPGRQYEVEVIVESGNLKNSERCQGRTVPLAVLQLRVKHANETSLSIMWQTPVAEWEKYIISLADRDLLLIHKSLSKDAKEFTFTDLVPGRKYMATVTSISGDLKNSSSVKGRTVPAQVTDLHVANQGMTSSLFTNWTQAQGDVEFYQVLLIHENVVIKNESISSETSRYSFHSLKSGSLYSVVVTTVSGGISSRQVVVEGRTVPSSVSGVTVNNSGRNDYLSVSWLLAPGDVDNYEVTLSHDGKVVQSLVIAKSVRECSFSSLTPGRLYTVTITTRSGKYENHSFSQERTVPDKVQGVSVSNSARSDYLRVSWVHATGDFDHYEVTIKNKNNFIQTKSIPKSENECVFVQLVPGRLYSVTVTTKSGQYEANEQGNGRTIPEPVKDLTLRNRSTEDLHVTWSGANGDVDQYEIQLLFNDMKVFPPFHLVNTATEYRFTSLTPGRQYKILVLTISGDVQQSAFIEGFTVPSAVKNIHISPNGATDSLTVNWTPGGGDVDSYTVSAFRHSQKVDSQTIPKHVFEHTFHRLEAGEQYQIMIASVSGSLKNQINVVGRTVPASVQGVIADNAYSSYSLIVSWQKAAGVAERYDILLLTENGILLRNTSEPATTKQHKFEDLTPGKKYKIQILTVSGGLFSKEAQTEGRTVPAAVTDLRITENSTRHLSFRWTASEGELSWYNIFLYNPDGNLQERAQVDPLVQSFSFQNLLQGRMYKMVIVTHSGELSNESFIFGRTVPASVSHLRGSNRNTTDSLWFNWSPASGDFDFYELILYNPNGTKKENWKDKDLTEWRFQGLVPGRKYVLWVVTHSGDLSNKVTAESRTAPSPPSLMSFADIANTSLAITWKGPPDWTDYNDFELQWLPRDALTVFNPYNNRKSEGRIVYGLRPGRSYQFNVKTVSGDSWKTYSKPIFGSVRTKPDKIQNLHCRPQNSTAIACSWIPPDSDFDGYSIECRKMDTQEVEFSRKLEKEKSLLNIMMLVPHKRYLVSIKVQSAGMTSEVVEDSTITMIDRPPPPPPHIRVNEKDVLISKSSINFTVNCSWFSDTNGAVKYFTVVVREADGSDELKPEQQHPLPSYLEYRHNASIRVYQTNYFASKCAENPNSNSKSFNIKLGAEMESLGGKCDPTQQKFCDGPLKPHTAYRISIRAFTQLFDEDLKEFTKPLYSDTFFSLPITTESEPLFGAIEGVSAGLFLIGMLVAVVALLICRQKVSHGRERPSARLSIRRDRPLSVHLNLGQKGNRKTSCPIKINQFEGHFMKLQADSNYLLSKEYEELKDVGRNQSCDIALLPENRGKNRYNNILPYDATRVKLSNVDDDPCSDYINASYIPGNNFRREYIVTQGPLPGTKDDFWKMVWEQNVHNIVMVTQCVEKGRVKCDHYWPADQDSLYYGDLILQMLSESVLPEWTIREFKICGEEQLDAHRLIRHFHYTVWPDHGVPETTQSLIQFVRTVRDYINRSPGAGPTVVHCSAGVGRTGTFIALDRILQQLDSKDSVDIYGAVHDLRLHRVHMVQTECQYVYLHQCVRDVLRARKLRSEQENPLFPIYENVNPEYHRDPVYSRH
# Chain of human Protein Tyrosine Phosphatase Receptor Type C (PTPRC), PTPRC (gene 5788) (P08575 whole entry, looked up): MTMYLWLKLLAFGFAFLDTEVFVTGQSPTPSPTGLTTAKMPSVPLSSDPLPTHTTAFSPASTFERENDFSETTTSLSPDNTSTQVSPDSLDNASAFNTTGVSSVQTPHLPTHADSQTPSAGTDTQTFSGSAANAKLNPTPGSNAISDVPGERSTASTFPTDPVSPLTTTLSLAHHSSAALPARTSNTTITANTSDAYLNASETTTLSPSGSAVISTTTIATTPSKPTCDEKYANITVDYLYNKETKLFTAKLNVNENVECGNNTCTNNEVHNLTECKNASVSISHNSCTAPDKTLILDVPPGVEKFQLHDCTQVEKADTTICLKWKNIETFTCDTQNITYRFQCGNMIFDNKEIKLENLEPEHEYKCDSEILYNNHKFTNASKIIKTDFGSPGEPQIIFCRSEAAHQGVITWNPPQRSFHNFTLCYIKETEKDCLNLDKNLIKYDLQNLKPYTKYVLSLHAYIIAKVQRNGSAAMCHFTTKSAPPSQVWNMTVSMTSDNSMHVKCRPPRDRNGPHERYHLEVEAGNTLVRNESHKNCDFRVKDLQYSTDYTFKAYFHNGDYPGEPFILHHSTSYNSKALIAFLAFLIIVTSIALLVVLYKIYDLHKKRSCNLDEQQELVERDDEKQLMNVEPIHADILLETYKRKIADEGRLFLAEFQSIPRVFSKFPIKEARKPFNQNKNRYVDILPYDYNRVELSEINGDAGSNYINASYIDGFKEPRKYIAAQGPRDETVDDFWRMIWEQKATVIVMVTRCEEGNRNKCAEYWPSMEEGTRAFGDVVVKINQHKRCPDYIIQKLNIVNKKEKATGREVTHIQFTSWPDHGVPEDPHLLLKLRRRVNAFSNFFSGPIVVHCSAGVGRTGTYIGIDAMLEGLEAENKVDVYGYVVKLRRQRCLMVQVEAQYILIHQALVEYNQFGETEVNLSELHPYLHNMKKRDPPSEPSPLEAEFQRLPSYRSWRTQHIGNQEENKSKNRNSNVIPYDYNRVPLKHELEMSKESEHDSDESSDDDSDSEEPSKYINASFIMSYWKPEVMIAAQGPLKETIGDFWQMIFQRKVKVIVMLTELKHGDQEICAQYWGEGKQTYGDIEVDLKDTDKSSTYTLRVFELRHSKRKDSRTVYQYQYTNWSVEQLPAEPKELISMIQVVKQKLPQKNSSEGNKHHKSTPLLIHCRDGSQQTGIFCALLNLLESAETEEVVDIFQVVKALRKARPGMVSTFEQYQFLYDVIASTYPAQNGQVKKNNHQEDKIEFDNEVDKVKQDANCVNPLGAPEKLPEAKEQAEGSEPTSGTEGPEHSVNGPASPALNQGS
# Chain of human Protein Tyrosine Phosphatase Non-receptor Type 2 (PTPN2), PTPN2 (gene 5771) (P17706 whole entry, looked up): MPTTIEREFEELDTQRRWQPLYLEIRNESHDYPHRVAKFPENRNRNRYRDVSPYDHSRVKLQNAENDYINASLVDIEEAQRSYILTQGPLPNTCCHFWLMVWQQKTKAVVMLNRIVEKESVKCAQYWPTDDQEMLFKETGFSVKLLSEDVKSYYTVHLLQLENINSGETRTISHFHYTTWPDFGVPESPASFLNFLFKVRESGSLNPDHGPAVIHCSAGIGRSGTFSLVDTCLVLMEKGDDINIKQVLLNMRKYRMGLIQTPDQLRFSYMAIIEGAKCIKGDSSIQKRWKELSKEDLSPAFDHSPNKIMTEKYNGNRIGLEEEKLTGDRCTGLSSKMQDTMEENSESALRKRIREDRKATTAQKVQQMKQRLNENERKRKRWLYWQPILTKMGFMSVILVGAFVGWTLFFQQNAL
compound,measurement,setting,value
OC(Cc1ccccc1Cl)(Cn1[nH]cnc1=S)C1(Cl)CC1 (configuration not stated),outcome,[1],inactive
N#Cc1cccnc1,outcome,[2],inactive
same,outcome,[1],inactive
same,outcome,[3],inactive
same,outcome,[4],inactive
same,outcome,[5],inactive
same,outcome,[6],inactive
same,outcome,[7],inactive
same,outcome,[8],inactive
same,outcome,[9],inactive
same,outcome,[10],inactive
same,outcome,[11],inactive
Cc1ccccc1OP(=O)(Oc1ccccc1)Oc1ccccc1,AC50,[1],44.9 µM (active)
Cc1cccc(OP(=O)(Oc2cccc(C)c2)Oc2cccc(C)c2)c1,outcome,[1],inactive
O=C(O)CC(O)(CC(=O)O)C(=O)O,outcome,[12],inactive
Nc1c(Oc2ccccc2)cc(O)c2c1C(=O)c1ccccc1C2=O,outcome,[1],inactive
Oc1cc(Cl)c(Cl)cc1Cl,outcome,[13],inactive
same,outcome,[12],inactive
CC(C)(COCC1CO1)COCC1CO1 (configuration not stated),outcome,[1],inactive
O=C(CBr)c1ccc(O)cc1,outcome,[7],inactive
COc1ccccc1N,AC50,[13],22.6 µM (active)
same,AC50,[14],17.5 µM (active)
same,AC50,[15],25.4 µM (active)
O=C1c2ccccc2C(=O)C1C(=O)C(c1ccccc1)c1ccc(Cl)cc1 (configuration not stated),AC50,[2],9.45 µM (active)
same,AC50,[1],15.2 µM (active)
same,AC50,[3],20 µM (active)
same,AC50,[7],14.7 µM (active)
same,AC50,[11],2.26 µM (active)
CCCCC(CC)COC(=O)Cl (configuration not stated),AC50,[1],4.14 µM (active)
COCC(=O)N(c1c(C)cccc1C)[C@H](C)C(=O)OC,outcome,[1],inactive
COc1nn(C(=O)NS(=O)(=O)c2ccccc2OC(F)(F)F)c(=O)n1C,AC50,[2],13.3 µM (active)
same,AC50,[1],9.29 µM (active)
same,AC50,[3],5.64 µM (active)
same,AC50,[7],6.08 µM (active)
same,AC50,[11],24.5 µM (active)
C[C@]12CC[C@@H](O)C[C@@H]1CC[C@@H]1[C@@H]2CC[C@]2(C)C(=O)CC[C@@H]12,outcome,[1],inactive
O=C(O)C1(c2ccc3c(c2)OC[C@H](Cc2ccc(-c4ccccc4)cc2)[C@H]3O)CCCC1,outcome,[8],inactive
OCCN(CCO)CCO,outcome,[15],inactive
CC(C)O.CC(C)O.OCCN(CCO)CCO.OCCN(CCO)CCO.[Ti],AC50,[2],13.6 µM (active)
same,AC50,[1],0.493 µM (active)
same,AC50,[3],0.00439 µM (active)
same,AC50,[16],3.51 µM (active)
same,AC50,[17],0.00229 µM (active)
same,AC50,[4],0.00229 µM (active)
same,AC50,[7],0.00229 µM (active)
same,AC50,[18],3.38 µM (active)
same,AC50,[19],0.119 µM (active)
same,outcome,[12],inactive
same,AC50,[10],0.00229 µM (active)
same,AC50,[11],3.53 µM (active)
Cc1ccccc1OP(=O)(Oc1ccccc1C)Oc1ccccc1C,AC50,[1],45.1 µM (active)
CN(C)C(=S)S,outcome,[1],inactive
same,AC50,[14],7.44 µM (active)
Clc1cccc(Cl)c1Cl,outcome,[1],inactive
same,outcome,[3],inactive
same,outcome,[18],inactive
same,outcome,[19],inactive
same,outcome,[12],inactive
same,outcome,[15],inactive
same,outcome,[11],inactive
CCCCCCCCCCCCOS(=O)(=O)O,AC50,[1],21.6 µM (active)
same,outcome,[4],inactive
same,AC50,[12],25 µM (active)
same,AC50,[11],26.9 µM (active)
CCCCCCCCCCCCc1cccc(S(=O)(=O)O)c1,AC50,[2],22.5 µM (active)
same,AC50,[1],12.9 µM (active)
same,AC50,[3],12.8 µM (active)
same,AC50,[16],22.7 µM (active)
same,AC50,[6],5.53 µM (active)
same,AC50,[7],19.2 µM (active)
same,AC50,[14],6.82 µM (active)
same,AC50,[19],14.4 µM (active)
same,AC50,[12],28.8 µM (active)
same,AC50,[20],36.3 µM (active)
same,AC50,[11],12.4 µM (active)
O=C(N[C@H]1CN2CCC1CC2)c1ccc2c(c1)OCCO2,outcome,[12],inactive
same,outcome,[11],inactive
